Screening results deposited in PubChem by National Center for Advancing Translational Sciences (NCATS).
This is a sample that favours compounds with a hit; in the whole collection about 4.6% have one here.
Epigenetic derep: derepresses silenced GFP reporter in murine cells; murine LDR cells, GFP reporter derepression, 30 h; Potency, µM (series often up to 53.9 µM), without a hit: top-dose GFP activation, most hits filed as activators; 0.2% of 280,000 active; active = well fitted activation curve with a large enough effect; note: potency is the fitted concentration of half-maximal effect; % of control where 0% means no effect; nearly all actives have a fitted effect of over 60% in size
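GFP-positive cell count by laser-scanning cytometry (objects 20–120 um) after 30 h, 37 C compound exposure of murine LDR cells; reporter is CMV-GFP integrated at a silenced locus, inducible by HDAC or DNMT inhibitors.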
TRHR PAM: allosteric enhancers of human TRH receptor. TRHR cells, fluo-8 calcium fluorescence, EC20 TRH enhancement. AID 493056. enhancement, % at 2 µM. P34981. 0.66% of 360,000 active; in the data active = enhancement above about 30%; note: 0% is about no effect
Target sequence (P34981 whole entry, looked up): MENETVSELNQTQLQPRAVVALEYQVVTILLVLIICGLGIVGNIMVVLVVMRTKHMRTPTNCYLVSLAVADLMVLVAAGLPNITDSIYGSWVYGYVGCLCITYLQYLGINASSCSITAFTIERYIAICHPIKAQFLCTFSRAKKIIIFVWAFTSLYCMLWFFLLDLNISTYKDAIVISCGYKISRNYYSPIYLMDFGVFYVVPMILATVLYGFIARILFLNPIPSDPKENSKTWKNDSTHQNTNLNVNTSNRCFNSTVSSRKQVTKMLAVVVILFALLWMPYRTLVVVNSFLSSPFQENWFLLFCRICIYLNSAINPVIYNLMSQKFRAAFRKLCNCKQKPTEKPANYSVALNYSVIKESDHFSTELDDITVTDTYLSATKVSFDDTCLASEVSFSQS
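Enhancer read-out: after compound pinning and an initial kinetic agonist-mode read, an EC20 of TRH (10 nM final) was injected and fluo-8 calcium signal (Ex 480/Em 530) followed at 1 s/cycle for 100 cycles in TRHR-expressing cells.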
D1 antagonist: blocks dopamine activation of the human D1 receptor; P21728; HEK293 TREx D1 cells, calcium flux, dopamine EC80; active compounds read low; activity change, negative = inhibition, % at 10 µM; 3.2% of 360,000 active; in the data active = activity change below about -30%; note: % is set by controls: 0 for no effect and ±100 for the full control effect
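Kinetic fluorescence of a calcium dye serves as the read-out. D1-expressing Hek293 Trex cells, induced overnight at 30 C, are exposed to compound for 180 s before an EC80 dopamine addition, then read 180 s further.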
D1 potentiator: enhances dopamine response at the human D1 receptor; P21728; HEK293 TREx D1 cells, calcium flux, dopamine EC20 potentiation; potentiation, % at 10 µM; 0.036% of 360,000 active; AID 504651; in the data active = potentiation above about 30%; note: 0% is about no effect
D1 agonist: agonists of human D1 dopamine receptor; AID 504660; P21728; 1% of 360,000 active; activation, % at 2 µM; HEK293 T-REx D1 cells, calcium flux, agonist mode; note: 0% is about no effect
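Agonism was scored from calcium flux recorded over 180 s (1 read/s) after pintool compound addition, following a 10-cycle baseline. Cells were inducible force-coupled HEK293 TREx D1, plated overnight at 30 C and loaded with no-wash calcium dye.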
TRHR agonist: agonists of human TRH receptor; P34981; TRHR cells, calcium flux fluo-8, FDSS agonist mode; activation, % at 2 µM; 0.18% of 360,000 active; AID 493084; note: 0% is about no effect
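TRHR-expressing cells, plated overnight in medium with 10% serum, were loaded with fluo-8 calcium dye at room temperature. After a 10 s baseline, library compound was pin-added and calcium release was recorded kinetically (ex 480/em 530) as agonist response.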
Starred values were filed as active, the others as inactive; ? = inconclusive; . = no result shown; ! = not confirmed by another sample. Cut-off read from the data, not from the text of the source, unless noted: active = activation above about 30%; inactive = the rest.

SMILES	Epigenetic derep	TRHR PAM	D1 antagonist	D1 potentiator	D1 agonist	TRHR agonist
Cc1cccc(/N=C/c2c(O)[nH]c3ccccc23)n1	0.0%	-6.5	-14.0	-7.5	32.7*	-0.2
COc1cc(OC)cc(C(=O)OCc2cc3ccccc3[nH]c2=O)c1	1.2%	21.9	-40.4*	-11.9	-0.2	0.1
Cc1ccccc1-c1nc(CS(=O)CC(=O)NCCc2ccc(Cl)cc2)c(C)o1 (centres undefined)	0.0%	16.7	-65.3*!	-10.7	33.6*!	-0.1
CCc1ccc(NCc2cc3cc4c(cc3n(CC(=O)Nc3ccc(F)cc3)c2=O)OCCO4)cc1	-2.5%	4.8	-9.3	-2.4	8.8	8.8
CCc1ccccc1NC(=O)c1cc(S(=O)(=O)N2CCCC2)cn1C	0.0%	-1.6	3.0	-1.7	3.9	-0.1
NC(=O)c1ccc(NC(=O)CN2CCN(S(=O)(=O)c3ccc4ccccc4c3)CC2)cc1	.	1.0	-5.4	.	7.0	-0.3
CCOc1ccc(CC(=O)N/N=C(\C)c2cccnc2)cc1	.	-7.5	-35.9*	-6.2	9.1	-0.4
Clc1ccc2c(c1)C(N1CCNCC1)=Nc1ccccc1O2	-1.4%	8.4	-71.2*	-5.8	19.8	0.5
Oc1ccccc1CNc1nc2ccccc2n1CCN1CCCCC1	0.8%	5.7	4.2	3.6	2.9	-0.9
O=C(CCCn1c(=O)[nH]c2cc(Cl)ccc2c1=O)NCCCN1CCCC1	-5.4%	-0.7	-15.0	-3.1	1.8	0.4
CC12CCC(C(=O)N(c3ccc(Cl)cc3)C1=O)C2(C)C (centres undefined)	-3.2%	-2.5	-7.7	-5.8	0.8	-0.4
CCOc1ccc(Nc2nc(Nc3ccc(OCC)cc3)nc(N3CCOCC3)n2)cc1	-0.3%	34.5*	-5.6	-1.9	0.6	-0.5
O=C(Nc1cccc(Br)c1)c1cc(-c2ccc3c(c2)OCCO3)on1	-3.2%	5.1	-40.8*	-1.9	15.8	-0.7
COC(=O)c1ccccc1NC(=O)c1nc(S(=O)(=O)Cc2ccccc2F)ncc1Cl	4.7%	3.0	-4.5	-3.5	1.6	0.6
CN(C)S(=O)(=O)Oc1ccc(C(=O)Nc2cccc(Cl)c2)cc1	2.5%	4.5	-46.5*	-6.9	23.8	-1.0
O=c1oc2cc(O)ccc2cc1S(=O)(=O)c1ccccc1	.	4.9	20.4	6.5	-0.4	-0.5
O=C(NCc1c(Cl)cccc1Cl)c1ccc2nnsc2c1	-0.3%	-2.8	-43.9*	-2.5	1.2	-0.7
Cc1ccc(Cc2nc3ccccc3nc2SCC(=O)N2CCCCC2)cc1	0.8%	0.2	9.1	-2.1	5.2	0.3
COc1cc2cc3c4c(cc(OC)c(OC)c4c2cc1OC)CCN3C	1.4%	.	.	.	.	.
CCCc1cc(=O)oc2cc(C)c3c(-c4ccccc4)coc3c12	-1.9%	49.2*	4.7	-0.1	2.2	0.3
O=C(CSc1ccccc1C(=O)NCc1ccccc1)NC1CCCCCCC1	0.0%	-6.8	-84.1*	-4.6	1.8	-1.4
CCOC(=O)c1sc2ccccc2c1S(=O)(=O)N1CCN(c2cc(C)ccc2C)CC1	0.0%	11.5	24.7	-0.7	3.4	0.4
COc1ccc(C(=O)Nc2nnc(SCC(=O)Nc3ccc(NC(C)=O)cc3)s2)c(OC)c1	.	4.5	-1.5	-2.5	3.2	0.1
CCCCC(=O)Nc1sc2c(c1C(=O)OCC)CCC(C=O)=C2Cl	11.2µM*	-4.9	5.4	-2.0	1.4	0.2
CCn1ccc2cc(S(=O)(=O)N3CCC(C(=O)NCCc4ccccc4Cl)CC3)ccc21	0.0%	1.3	-39.8*	2.5	2.9	-0.2
CCCCCCc1cc2cc(-c3nnc(-c4cccc(Cl)c4)o3)c(=O)oc2cc1O	?	-1.8	-2.4	-1.6	128.6*	72.2*
COC(=O)c1ccccc1NC(=O)CCS(=O)(=O)c1nc(-c2ccc3c(c2)OCO3)cc(C(F)(F)F)n1	-1.2%	-0.9	5.8	-0.3	2.5	-0.5
